According to ChEMBL document CHEMBL1157539, “Thousands of chemical starting points for antimalarial lead identification” (Nature, 2010):

System: HepG2
Assay: GSK_TCMDC: Percent inhibition of human HepG2 cell line. Test compounds present at 10uM.
Type: functional

Compound | Inhibition [%]
COc1ccccc1N1CCN(CCCCNC(=O)c2ccc(NC(=O)c3cc(Cl)cc(Cl)c3)cc2)CC1 | 9
CCCN1CCN(c2ccc(NS(=O)(=O)c3ccc(C(=O)Nc4ccc(Cl)cc4)cc3)cc2)CC1.O=C(O)C(F)(F)F | 4
CN(C)Cc1cccc(-c2ccc(NC(=O)c3ccc4c(=O)n(CC5CCCO5)cnc4c3)cc2)c1 (stereo unspecified) | 28
CN1CCN(CCCN(Cc2ccc(-c3ccc(CNC4CCCC4)cc3)cc2)C(=O)CCC2CCCC2)CC1.O=C(O)C(F)(F)F | 92
COc1ccc(CNCc2ccc(-c3cccc(-c4nc5cc(C(F)(F)F)ccc5[nH]4)c3)cc2)cc1.O=C(O)C(F)(F)F | 59
Cn1nc(-c2ccc(NC(=O)Nc3cc(C(F)(F)F)ccc3F)cc2)c2cnc(NCCc3c[nH]cn3)nc21.O=C(O)C(F)(F)F | 15
Cl.Nc1c2c(nc3ccc(NC(=O)CCCCCc4ccccc4)cc13)CCCC2 | 32
COc1cc(NC(=O)c2cccs2)c(OC)cc1NC(=O)Nc1cccc(Cl)c1 | 5
CC(C)(C)Cn1cc(-c2ccc(C(=O)NCCc3ccc(S(C)(=O)=O)cc3)cc2)c(N)n1.CC(C)(C)Cn1ncc(-c2ccc(C(=O)NCCc3ccc(S(C)(=O)=O)cc3)cc2)c1N.O=C(O)C(F)(F)F | 7
Cn1cc(C2CCN(CCCCNC(=O)c3ccc(-c4ccc(C(F)(F)F)cc4)c(CO)c3)CC2)c2ccccc21 | 67
CCCCCCN1CCCN(Cc2ccc(C(=O)Nc3ccc(C(C)C)cc3)cc2)CC1.O=C(O)C(F)(F)F | 40
